This is a sample that favours compounds with a hit; in the whole collection about 0.9% have one here.
Tat transport: inhibitors of E. coli Tat protein transport; E. coli MC4100 TorA-mCherry Tat export, fluorescence; inhibition, % at 10 µM; actives 0.036% (n = 340,000); AID 488895;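 active = mean replicate inhibition at least 50% and at least half of replicates individually reaching 50%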;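 also: exported cargo escapes ClpAP degradation while cytoplasmic cargo is degraded and loses fluorescence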
E coli growth-1: blocks Escherichia coli growth | OD600 absorbance (no concentration beside the values) | OD600, 23 h; stronger effect = lower value | actives 0.21% (n = 330,000);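 active = OD600 absorbance below the run mean of sample wells minus 3.6 SD, in any replicate, cut at about 0.56 in these data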
phage Ecoli inh: E. coli growth loss with phage present. AID 651602. inhibition, % at 11.9 µM. actives 0.26% (n = 360,000). growth absorbance; in the data active = inhibition above about 11%
AddAB inh: less growth of phage-infected E. coli with AddAB. inhibition, % at 11.9 µM. E. coli expressing H. pylori AddAB, absorbance growth. AID 435030. actives 0.29% (n = 330,000); in the data active = inhibition above about 12%
E coli growth-2: reduces bacterial viability in AddAB counter-screen; actives 0.27% (n = 330,000); AID 449728; inhibition, % at 11.9 µM; E. coli V3065 growth, OD600 absorbance, 18 h;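 active = inhibition above the campaign's mean inhibition across all tested compounds plus 3 SD, cut at about 9.9% in these data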;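 also: uninfected addAB+ strain grown without phage in ampicillin broth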
Calb FLC: affects C. albicans growth with fluconazole; actives 0.57% (n = 300,000); growth inhibition, % (test concentration not listed); C. albicans CaCi-2 (fluconazole-resistant clinical isolate) + fluconazole, Alamar Blue growth, 48 h;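 active = growth inhibition above about 58% in most replicates, limit read from the data, passing the limit was not always enough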;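 also: all wells also contain fluconazole at 8 µg/ml as a sub-toxic cotreatment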
AddAB conf: confirmation screen: growth loss of phage-infected E. coli expressing H. pylori AddAB; actives 64% (n = 880); shares compounds with AddAB inh; inhibition, % at 11.9 µM; E. coli V3065 expressing H. pylori AddAB, T4 phage, OD; T4 phage with gene 2 nonsense mutations;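 active = mean inhibition above a set limit taken from the earlier primary screen, cut at about 13% in these data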;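 also: higher means less bacterial growth since AddAB block lets phage replicate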
RecBCD counter: AddAB counter-screen: growth loss of RecBCD+ E. coli infected with mutant T4 phage. shares compounds with AddAB inh. AID 488955. actives 73% (n = 880). E. coli V66 + mutant T4 phage, OD growth. inhibition, % at 11.9 µM;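 active = mean inhibition above the mean of solvent-only control wells plus 3 SD, cut at about 4% in these data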;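 also: optical density read after an 18 h incubation at 37 °C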
Bact viability: reduces bacterial viability, AddAB inhibitor counter-screen. shares compounds with AddAB inh. absorbance (AddAB counterscreen). inhibition, % at 11.9 µM. actives 35% (n = 880). AID 488956; in the data active = inhibition above about 25%
RecBCD conf: confirmation: growth loss of phage-infected RecBCD+ E. coli (RecBCD inhibitor screen); shares compounds with phage Ecoli inh; E. coli V66 + T4 2- phage, growth OD; inhibition, % at 11.9 µM; actives 45% (n = 890); AID 651982;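 active = mean inhibition over triplicates exceeding the hit threshold derived in the original primary screen, cut at about 11% in these data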
Ecoli viability: counter-screen for RecBCD inhibitors: inhibitors of bacterial viability; shares compounds with phage Ecoli inh; E. coli viability, absorbance (OD) growth; inhibition, % at 11.9 µM; actives 29% (n = 890); in the data active = inhibition above about 20%;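 also: E. coli strain V66 grown with compound alone and no phage infection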
AddAB counter: growth loss of phage-infected AddAB E. coli, RecBCD counter-screen; shares compounds with phage Ecoli inh; E. coli expressing H. pylori AddAB + T4 phage, OD growth; gene 2 mutant T4, recBCD-deleted host; inhibition, % at 11.9 µM; actives 45% (n = 890); AID 651984;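 active = mean inhibition above the solvent-only control wells' mean plus 3 SD, cut at about 22% in these data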;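 also: higher means less bacterial growth from phage killing when AddAB is blocked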
Of the large screens only hits and unclear results are named; the others gave an inactive call (follow-up assays come after a bar, where shown).

CC(C)CC1CN=C(N(C)C)N1CC(C)C (stereo not drawn)	none (no result: Tat transport, phage Ecoli inh, AddAB inh, E coli growth-2, Calb FLC)
CCC(=O)NC(C)c1cc(Cl)c2cccnc2c1O (stereo not drawn)	none (no result: Calb FLC)
COc1ccc2c(c1OC)C(=O)OC2C1c2c(cc3c(c2OC)OCO3)CCN1C (stereo not drawn)	none
Cc1ccc(C(=O)Sc2cccccc2=O)cc1	Tat transport 82, E coli growth-1 0.14, phage Ecoli inh 62, AddAB inh 51, E coli growth-2 52 | AddAB conf 64 | RecBCD counter 61 | Bact viability 61 | RecBCD conf 78 | Ecoli viability 81 | AddAB counter 89
COc1nccnc1NS(=O)(=O)c1ccc(N=Cc2c(C)[nH]n(-c3ccc(Cl)cc3)c2=O)cc1	none (no result: Tat transport)
Cc1ccc(C)c(S(=O)(=O)N2CCN(Cc3ccc(O)c4ncccc34)CC2)c1	phage Ecoli inh 17, AddAB inh 17, E coli growth-2 16, Calb FLC 110 | AddAB conf 13 | RecBCD counter 15 | Bact viability inactive | RecBCD conf inactive | Ecoli viability inactive | AddAB counter inactive
CCC(ONc1ccccc1C(F)(F)F)(C(=O)NN(C)C)c1ccccc1 (stereo not drawn)	phage Ecoli inh 17, AddAB inh 101, E coli growth-2 23 (no result: Calb FLC) | AddAB conf 98 | RecBCD counter 14 | Bact viability 62 | RecBCD conf 11 | Ecoli viability inactive | AddAB counter 103
CCOC(=O)C1=Nc2ccccc2C1=[N+]=[N-]	phage Ecoli inh 91, AddAB inh 98, E coli growth-2 96 (no result: E coli growth-1) | AddAB conf 100 | RecBCD counter 98 | Bact viability 101 | RecBCD conf 98 | Ecoli viability 99 | AddAB counter 101
O=C(NN=Cc1c(O)ccc2ccccc12)c1ccc2c(c1)OCO2	phage Ecoli inh 11, AddAB inh 18, E coli growth-2 21 (no result: Calb FLC) | AddAB conf inactive | RecBCD counter 10 | Bact viability inactive | RecBCD conf inactive | Ecoli viability inactive | AddAB counter inactive
Cc1ccc(CNC(=O)c2ccc3c(=O)c(O)c(-c4ccc(C)cc4)[nH]c3c2)cc1	phage Ecoli inh 17, AddAB inh 17, E coli growth-2 20 | AddAB conf 21 | RecBCD counter 19 | Bact viability inactive | RecBCD conf 11 | Ecoli viability inactive | AddAB counter inactive
O=C(Oc1c(Cl)cc(Cl)c2cccnc12)c1cccs1	E coli growth-1 0.14, phage Ecoli inh 42, AddAB inh 40, E coli growth-2 43, Calb FLC 108 | AddAB conf 51 | RecBCD counter 53 | Bact viability 56 | RecBCD conf 44 | Ecoli viability 53 | AddAB counter 41
Cn1ccnc1SCC(=O)c1ccc(O)cc1	none
COc1cccc(/C=N/Nc2ncnc3scc(-c4ccccc4)c23)c1O	phage Ecoli inh 11, AddAB inh 15, E coli growth-2 17, Calb FLC 109 (no result: E coli growth-1) | AddAB conf inactive | RecBCD counter 12 | Bact viability inactive | RecBCD conf inactive | Ecoli viability inactive | AddAB counter inactive
COc1cc(C(=S)N2CCOCC2)cc(OC)c1OC(=O)c1ccc(F)cc1	none
